Screening results: PubChem, National Center for Advancing Translational Sciences (NCATS)
In the library only some 19% were active in any assay of this set; here they are far more common.
HT1080NT lethal = qHTS for induction of synthetic lethality in tumor cells producing 2HG: qHTS for the HT-1080-NT fibrosarcoma cell line. HT-1080-NT fibrosarcoma viability, CellTiter-Glo ATP luminescence, 48 h. hit rate 1.6% among 360,000. Potency, µM (titrated, usually from 46.1 µM), for inactives: top-dose activity, negative = less viability, actives largely listed as cytotoxic;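 also: NT is the 2HG producing partner of a matched IDH1 knockdown line; potency is read from the fitted curve at half-maximal effect; 0% = DMSO-treated cells and -100% = media-only wells without cells; nearly all actives have a fitted effect of over 55% in size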
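HT-1080-NT; 750 cells/well; 5% FBS RPMI; 48 h compound, 37 degrees C; CellTiter-Glo luminescence; curve fitting and curve-class assignment.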
DT40 TDP1 CPT = qHTS for Inhibitors of human tyrosyl-DNA phosphodiesterase 1 (TDP1): qHTS in cells in presence of CPT; chicken DT40 Tdp1-/-;hTDP1 cells + 20 nM CPT, ATP luminescence, 48 h; Potency, µM (doses to about 46.2 µM), inactives show at the top dose activity change, negative = growth inhibition, actives largely listed as inhibitors; hit rate 12% among 420,000; AID 686979, 2013; also: potency is read from the fitted curve at half-maximal effect; nearly all actives have a fitted effect of over 55% in size
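Chicken DT40 Tdp1-/- cells stably complemented with human TDP1 were seeded at 400 cells/well in medium containing 20 nM camptothecin, exposed to pin-transferred compounds, and grown at 37 °C for at least 48 hr. Viability was read as ATP luminescence.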
DT40 TDP1 no CPT = qHTS for Inhibitors of human tyrosyl-DNA phosphodiesterase 1 (TDP1): qHTS in cells in absence of CPT. DT40 Tdp1-/- hTDP1 cells, no CPT, ATP luminescence, 48 h. hit rate 15% among 420,000. Potency, µM (titrated, usually from 46.2 µM), for inactives: at the top dose activity change, negative = growth inhibition, actives largely listed as inhibitors; also: potency is read from the fitted curve at half-maximal effect; nearly all actives have a fitted effect of over 55% in size
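Stably hTDP1-transfected Tdp1-null chicken DT40 cells were treated with library compounds minus camptothecin and grown for at least 48 hr at 37 °C, after which cellular ATP was quantified by luminescence.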
IL1B secr inh = qHTS for Inhibitors of Inflammasome Signaling: IL-1-beta AlphaLISA Primary Screen; THP-1 LPS/ATP IL-1B secretion, AlphaLISA, 16 h; active compounds read low; activity change, % at 57.5 µM; hit rate 4.7% among 360,000; AID 743279, 2014; in the data active = activity change below about -50%; inconclusive = mostly about -30% to -49%
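Secreted IL-1B measured by AlphaLISA bead assay after 16 h compound exposure of THP-1 cells; compounds (final up to 57.5 uM) added 1 h before LPS (250 ng/mL) and ATP (1.25 mM) stimulation; lower signal means less secretion.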
HT1080 IDH1KD tx = qHTS for induction of synthetic lethality in tumor cells producing 2HG: qHTS for the HT-1080-IDH1KD cell line; HT-1080 IDH1 knockdown viability, ATP luminescence, 48 h; hit rate 2% among 360,000; Potency, µM (highest dose often 46.1 µM), inactives show at the top dose activity, negative = toxicity, actives largely listed as cytotoxic;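 also: potency is read from the fitted curve at half-maximal effect; 0% = DMSO wells and -100% = cell-free medium wells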
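IDH1KD HT-1080 cells, 750/well, RPMI + 5% FBS; compound pinned after 2 h settling; 48 h, 37 °C; CellTiter-Glo luminescence; % activity normalised to DMSO and no-cell wells; curves fitted, classed by r2 and efficacy.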
Active calls of the source: *. Unless noted, calls follow the shape of the dose curve; as a rule, active = well fitted curve in the direction sought with a large enough effect; inconclusive = small, poorly fitted or top-dose-only effect, or another doubt; inactive = no such curve, though single readings can be large; an effect the other way counts as inactive or inconclusive. Unless noted, % is scaled to controls: 0 for no effect and ±100 for the full control effect.

What do the screens show for `Cn1cccc1C(=O)NC1CCCCCC1`?
HT1080NT lethal: -5%; DT40 TDP1 CPT: -9%; DT40 TDP1 no CPT: -21%; IL1B secr inh: -2; HT1080 IDH1KD tx: -4%

What do the screens show for `CCCCCn1c(=O)[nH]c2cc(C(=O)N3CCN(c4ccc(OC)cc4)CC3)ccc2c1=O`?
DT40 TDP1 CPT: 9.2µM*; DT40 TDP1 no CPT: 18µM*

How did Cc1cc(N2CCCC2=O)ccc1S(=O)(=O)NCCOc1ccccc1 do in these assays?
HT1080NT lethal: 3%; DT40 TDP1 CPT: 18µM*; DT40 TDP1 no CPT: 15µM*; IL1B secr inh: 20; HT1080 IDH1KD tx: -1%

What do the screens show for `CCOC(=O)C1CCCN(C(=O)C2CCCN(S(C)(=O)=O)C2)C1` (centres undefined)?
HT1080NT lethal: 6%; DT40 TDP1 CPT: 5%; DT40 TDP1 no CPT: 0%; IL1B secr inh: 9; HT1080 IDH1KD tx: 9%

Results for CC(=O)NCCc1c[nH]c2ccc(OCc3ccccc3)cc12 ?
HT1080NT lethal: 9%; DT40 TDP1 CPT: -8%; DT40 TDP1 no CPT: -9%; IL1B secr inh: 0; HT1080 IDH1KD tx: -1%

Results for O=C(Nc1ccc(Cl)cn1)c1cnn2c1NC(=C1CC1)C=C2C(F)F ?
DT40 TDP1 CPT: inconclusive; DT40 TDP1 no CPT: -19%

How did COC(=O)c1sc(SC)c(-c2ccon2)c1C do in these assays?
HT1080NT lethal: -8%; DT40 TDP1 CPT: 0%; DT40 TDP1 no CPT: -5%; IL1B secr inh: 9; HT1080 IDH1KD tx: 1%

How did O=C(Nc1ccc(S(=O)(=O)N2CCCC2)cc1)c1ccc(Cl)nc1 do in these assays?
HT1080NT lethal: -15%; DT40 TDP1 CPT: inconclusive; DT40 TDP1 no CPT: inconclusive; IL1B secr inh: 1; HT1080 IDH1KD tx: -11%

How did CC1Cc2ccccc2N1C(=S)NC(=O)c1cccc(Br)c1 (centres undefined) do in these assays?
HT1080NT lethal: -8%; DT40 TDP1 CPT: 21µM*; DT40 TDP1 no CPT: 15µM*; IL1B secr inh: 22; HT1080 IDH1KD tx: -2%

How did CCCCSc1nnc(-c2ccccc2)c2ccccc12 do in these assays?
HT1080NT lethal: 1%; DT40 TDP1 CPT: inconclusive; DT40 TDP1 no CPT: inconclusive; IL1B secr inh: -6; HT1080 IDH1KD tx: 2%

How did CCc1ccc(NC(=O)CSc2cn(CC(=O)N3CCCC3)c3ccccc23)cc1 do in these assays?
DT40 TDP1 CPT: 18µM*; DT40 TDP1 no CPT: inconclusive

Results for COc1cc(NC(=O)c2sc3ncn(CC(=O)N4CCCCC4C)c(=O)c3c2C)cc(OC)c1OC (centres undefined) ?
HT1080NT lethal: 2%; DT40 TDP1 CPT: inconclusive; DT40 TDP1 no CPT: 12µM*; IL1B secr inh: -11; HT1080 IDH1KD tx: 1%

How did CC(OC(=O)C1CCN(S(=O)(=O)c2ccc(Cl)cc2)CC1)C(=O)N1CCc2ccccc21 (centres undefined) do in these assays?
HT1080NT lethal: -2%; DT40 TDP1 CPT: inconclusive; DT40 TDP1 no CPT: inconclusive; IL1B secr inh: -10; HT1080 IDH1KD tx: -6%

How did O=C(c1ccc(Br)cc1)N1CCN(Cc2ccccc2)CC1 do in these assays?
HT1080NT lethal: 6%; DT40 TDP1 CPT: 11%; DT40 TDP1 no CPT: 1%; IL1B secr inh: -26; HT1080 IDH1KD tx: 3%

How did COc1ccc(OCC(O)CN2CCC(CN3C(=O)c4cccc5cccc(c45)C3=O)CC2)cc1 (centres undefined) do in these assays?
HT1080NT lethal: 23µM*; DT40 TDP1 CPT: 13µM*; DT40 TDP1 no CPT: 21µM*; HT1080 IDH1KD tx: inconclusive

How did COc1cc(CC(=O)NCc2ccc3c(c2)OCO3)cc(OC)c1OC do in these assays?
HT1080NT lethal: 13%; DT40 TDP1 CPT: -25%; DT40 TDP1 no CPT: -20%; IL1B secr inh: 1; HT1080 IDH1KD tx: 8%
